From PubChem BioAssay AID1645882 (National Center for Advancing Translational Sciences (NCATS), 2021) come the findings set out here.

Molecules are shown by their SMILES. Where “and” joins values, the source holds several entries; their conditions need not be identical. Identical values can stand only once. Out of some 16,000 compounds screened, about 120 (0.75%) were called active. Entries that show only a call come without a potency. About 4% were inconclusive and are not listed. This is one part of a sample in which actives are shown more often than they occur. The call rests on the fitted dose curve; in most records, active means well fitted inhibition curve with a large enough effect; inconclusive means small, poorly fitted or top-dose-only effect; inactive means no such curve, though single readings can be large or run the other way. Where a structure was tested more than once in an assay, its records may differ in their call. *1 amine or outer side, *2 acyl side, *3 side chain or, on linkers, in order; H or OH if unused. Where a SMILES comes first, the peptide text is derived from it. Bridges are numbered along the chain shown (N, C = ends). [ ]: non-standard residue; d: D form. The star is where a group is joined. X6 = NC1=N[C@@H](O)C[C@H]([C@H](N[*:1])C(=O)[*:2])N1; ΔAla(3-NHCONH2) = NC(=O)NC=C(N)C(=O)O; β3hOrn = NCCC[C@H](N)CC(=O)*; Dap = NC[C@H](N)C(=O)O
Potency means the concentration at half of the fitted maximal effect.

Rap guanine nucleotide exchange factor 3 (Homo sapiens), sequence (O95398 whole entry, looked up): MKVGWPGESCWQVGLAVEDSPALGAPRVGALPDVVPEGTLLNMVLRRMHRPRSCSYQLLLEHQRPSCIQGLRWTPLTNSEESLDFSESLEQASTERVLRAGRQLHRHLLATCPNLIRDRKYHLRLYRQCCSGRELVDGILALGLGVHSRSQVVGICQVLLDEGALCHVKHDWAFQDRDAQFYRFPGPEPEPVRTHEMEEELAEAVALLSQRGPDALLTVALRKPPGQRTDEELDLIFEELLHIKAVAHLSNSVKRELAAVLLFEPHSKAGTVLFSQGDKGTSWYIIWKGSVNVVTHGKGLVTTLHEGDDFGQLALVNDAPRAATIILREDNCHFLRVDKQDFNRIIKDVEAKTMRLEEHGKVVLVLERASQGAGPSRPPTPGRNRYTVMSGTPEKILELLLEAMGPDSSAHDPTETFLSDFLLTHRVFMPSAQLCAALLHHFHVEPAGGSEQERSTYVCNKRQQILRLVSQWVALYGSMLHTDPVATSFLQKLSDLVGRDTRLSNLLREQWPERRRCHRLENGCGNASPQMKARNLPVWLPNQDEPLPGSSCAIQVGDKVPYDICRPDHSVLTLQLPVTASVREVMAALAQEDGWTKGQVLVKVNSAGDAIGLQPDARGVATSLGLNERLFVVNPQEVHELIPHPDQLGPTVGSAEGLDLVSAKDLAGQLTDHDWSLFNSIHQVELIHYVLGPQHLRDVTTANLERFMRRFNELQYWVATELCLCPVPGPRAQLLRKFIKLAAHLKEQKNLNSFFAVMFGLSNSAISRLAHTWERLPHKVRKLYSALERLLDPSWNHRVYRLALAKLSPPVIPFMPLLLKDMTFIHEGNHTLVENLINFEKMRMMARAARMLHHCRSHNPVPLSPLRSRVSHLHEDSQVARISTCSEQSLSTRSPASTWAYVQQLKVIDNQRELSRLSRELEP

The test deals with Rap guanine nucleotide exchange factor 3 (Homo sapiens) (UniProt O95398). The test is described as follows: Validation qHTS for antagonist of cAMP-regulated guanine nucleotide exchange factor 3 (EPAC1). Further: nearly all actives have a fitted effect of over 75% in size. The following applies: EPAC1 Rap1B-BODIPY-GDP exchange, fluorescence; series mostly up to 150 µM. The method in brief:
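EPAC1 (100 nM) mixed with 250 nM RAP1B-BODIPY-GDP and 50 uM GDP; compounds in concentration series, 5 min at room temperature. Fluorescence (ex 480/em 540 nm) read every 5 min for 30 min; normalized to ATA control and DMSO.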
As to `N#C/C(=C\c1ccc(O)c(O)c1)C(=O)NCc1ccccc1`, the Potency result was “inactive”. With `O=C(O)/C=C/c1ccc(O)c(O)c1` the entry was “inactive”. With `c1ccc2c(N3CCCCCC3)nc(CN3CCCCC3c3nccs3)nc2c1` (stereo not drawn) the entry was “inactive”; with `C=C1c2c(Cl)ccc(O)c2C(O)=C2C(=O)[C@]3(O)C(O)=C(C(N)=O)C(=O)C(N(C)C)C3C(O)C12` (stereo partly drawn), “inactive”.

Consider `O=c1c(O)c(-c2ccc(O)cc2O)oc2cc(O)cc(O)c12`, for which the Potency result is “inactive”. With `N#C/C(=C\c1ccc(O)c(O)c1)C(N)=O` the entry was “inactive”; with `C=C1c2cccc(O)c2C(O)=C2C(=O)[C@]3(O)C(O)=C(C(N)=O)C(=O)[C@@H](N(C)C)[C@@H]3[C@@H](O)[C@H]12`, 31.6 µM (active); with `COc1ccccc1CCn1c(=O)cnc2cncnc21`, “inactive”. Turning to `NCCC[C@H](N)CC(=O)N[C@H]1CNC(=O)[C@H]([C@H]2C[C@H](O)N=C(N)N2)NC(=O)C(=CNC(N)=O)NC(=O)[C@H](CO)NC(=O)[C@H](CO)NC1=O` (β3hOrn-[Dap]SS[ΔAla(3-NHCONH2)][X6]; lactam 1-C), the Potency entry was “inactive”. With `Cc1c(S(=O)(=O)O)oc2c1C(=O)C(=O)c1c-2ccc2c1CCCC2(C)C` the figure was 100 µM (active); with `N[C@@H](Cc1ccc(O)c(O)c1)C(=O)O`, “inactive”; with `CC(=O)OC1CCC2(C)C3=C(CCC2C1(C)C)[C@@]1(C)CCC(C(C)CCC=C(C)C)[C@@]1(C)CC3` (stereo partly drawn), “inactive”.

Consider `Cc1coc2c1C(=O)C(=O)c1c-2ccc2c1CCCC2(C)C`, for which the Potency result was “inactive”. For `C=C1c2cccc(O)c2C(O)=C2C(=O)[C@]3(O)C(O)=C(C(N)=O)C(=O)C(N(C)C)C3C(O)C12` (stereo partly drawn) the value was “inactive”; for `CCOc1nc2cccc(C(=O)O)c2n1Cc1ccc(-c2ccccc2-c2nn[nH]n2)cc1`, “inactive”. With `Cc1cc(N)c2cc(NC(=O)Nc3ccc4nc(C)cc(N)c4c3)ccc2n1` the figure was 28.2 µM (active); with `Cc1cc(=O)oc2c(O)c(O)ccc12`, “inactive”; with `COc1cc(C(=O)NS(=O)(=O)c2ccccc2C)ccc1Cc1cn(C)c2ccc(NC(=O)OC3CCCC3)cc12`, 89.1 µM (active).

As for `O=C1c2c(O)cccc2[C@@H]([C@@H]2O[C@H](CO)[C@@H](O)[C@H](O)[C@H]2O)c2cc(CO)cc(O)c21`, the Potency result was “inactive”. Regarding `CC(C)=CCC1=C(O)c2ccccc2C(=O)C1=O`, the Potency entry was “inactive”.

Take `NCCC(=O)N[C@H](Cc1cnc[nH]1)C(=O)O`: the Potency result was “inactive”.

`O=C(Nc1cc(C(=O)Nc2ccc(S(=O)(=O)O)cc2S(=O)(=O)O)cc(C(=O)Nc2ccc(S(=O)(=O)O)cc2S(=O)(=O)O)c1)Nc1cc(C(=O)Nc2ccc(S(=O)(=O)O)cc2S(=O)(=O)O)cc(C(=O)Nc2ccc(S(=O)(=O)O)cc2S(=O)(=O)O)c1`: the Potency was 15.8 µM (active).

Take `O=c1cc(-c2ccc(O)c(O)c2)oc2cccc(O)c12`: the Potency result is “inactive”. With `O=C(Nc1cccc(C(=O)Nc2ccc(S(=O)(=O)O)c3cc(S(=O)(=O)O)cc(S(=O)(=O)O)c23)c1)Nc1cccc(C(=O)Nc2ccc(S(=O)(=O)O)c3cc(S(=O)(=O)O)cc(S(=O)(=O)O)c23)c1` the figure was 25.1 µM (active); with `O=C(O)c1c2ccccc2cc2ccccc12`, “inactive”. Consider `CS(=O)(=O)OCCCNCCCOS(C)(=O)=O`, for which the Potency entry was “inactive”. `Cc1c(C)c2c(c(C)c1O)CC[C@@](C)(CCC[C@H](C)CCC[C@H](C)CCCC(C)C)O2`: the Potency entry is “inactive”.

Regarding `N#C/C(=C\c1ccc(O)c(O)c1)C(=O)OCCc1cccs1`, the Potency was 39.8 µM (active). Turning to `CCCCCCCCCCCCC(C(=O)O)C(C)C(=O)O` (stereo not drawn), the Potency entry is “inactive”.

As to `Oc1c(Cl)cc(Cl)c(Cl)c1Cc1c(O)c(Cl)cc(Cl)c1Cl`, the Potency was 56.2 µM (active) and inactive. In the case of `Cc1ccc(C(=O)N(Cc2cc3cc4c(cc3nc2N2CCOCC2)CCC4)CC2CCCO2)cc1` (stereo not drawn), the Potency entry was “inactive”.

Take `Cc1nc(N=Nc2cc(S(=O)(=O)O)c3cc([N+](=O)[O-])cc(S(=O)(=O)O)c3c2)c(COP(=O)(O)O)c(C=O)c1O`: the Potency result was “inactive”. With `Nc1ncnc2c1nc(Br)n2[C@@H]1O[C@H]2COP(=O)(O)O[C@@H]2[C@@H]1O` the figure was 2.82 µM (active); with `CCC(C(=O)NC(N)=O)c1ccccc1` (stereo not drawn), “inactive”; with `COC(=O)[C@@H]1[C@@H]2C[C@H]3c4[nH]c5ccccc5c4CCN3C[C@@H]2CC[C@@H]1O`, “inactive”. As to `CN1CCN(c2ncc3nc(-c4ccccc4)c(=O)n(CCC#N)c3n2)CC1`, the Potency entry is “inactive”.

On to `Oc1cc(O)c2c(c1)O[C@H](c1ccc(O)c(O)c1)[C@@H](O)C2`, for which the Potency entry is “inactive”. With `CN(C)c1ccc(/C=C/c2ccnc3c2ccc2ccccc23)cc1`, the Potency result is “inactive”.

Turning to `C[C@@H]1[C@H](c2ccccc2)OCCS(=O)(=O)N1Cc1ccccc1Br`, the Potency result is “inactive”. With `O=c1c(-c2ccccc2)nc2cnc(Oc3cccc(Cl)c3)nc2n1C[C@H]1CCCO1`, the Potency entry is “inactive”. As to `COc1cc(CN2CCOc3ccc(CN4CCC(O)(c5cccnc5)CC4)cc3C2)cc(OC)c1`, the Potency result is “inactive”. For `Cc1nc(N=Nc2ccc(C(=O)O)cc2)c(COP(=O)(O)O)c(C=O)c1O` the value was “inactive”; for `Cc1c(C(=O)N(C)Cc2cccc3ncccc23)cnn1-c1nccc(-c2ccccc2F)n1`, “inactive”; for `Cc1cccc(/C=C/c2cccs2)n1`, “inactive”. For the molecule `CC(=O)N[C@@H](CSC/C=C(\C)CCC=C(C)C)C(=O)O`, the Potency result was “inactive”. With `COc1ccc(C(=O)N2CCC3(CC2)CN(c2ncccn2)C3)cc1` the entry was “inactive”; with `O=c1c(-c2ccc(Cl)cc2)nc2cnc(N3CCNCC3)nc2n1CCc1ccccc1`, “inactive”; with `CN1CCN(CCCN2c3ccccc3Sc3ccc(Cl)cc32)CC1`, “inactive and 112 µM (active)”. For `O=C(c1cnccn1)N1CCC2(CCCN(Cc3nccs3)C2)CC1` the value was “inactive”; for `O=c1cc(-c2ccc(O)cc2)oc2cc(O[C@H]3OC(CO)C(O)C(O)C3O)cc(O)c12` (stereo partly drawn), “inactive”. For `CC(NNC(=O)c1ccccc1)c1ccccc1` (stereo not drawn), the Potency result is “inactive”. For `CC(=O)CC(c1ccccc1)c1c(O)c2ccccc2oc1=O` (stereo not drawn) the value was “inactive”; for `CN(Cc1cnc2ccccn12)C1CCN(c2cccc(NC(=O)c3cccnc3)c2)CC1`, “inactive”.
